PostGolgi yeast: growth inhibition of a yeast mutant, post-Golgi transport screen | 0.9% of 98,000 active | post-Golgi transport phenotypic cell assay | inhibition, % at 10 µM;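 also: yeast cells grown in 1536-well plates; yeast grown about 18 h at 30C before absorbance read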
hDAT+cocaine: changed human dopamine transporter uptake under cocaine IC80. LLC-PK1 hDAT cells, [14C]-dopamine uptake with cocaine IC80; actives deviate in either direction. 1.3% of 110,000 active. B-score at 10 µM. Q01959. AID 449768;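 active = Z score or B-score, a plate-position-corrected score, falls beyond the plate's 99.7% confidence bounds, in either direction; inactive = both scores lie inside the 99.7% bounds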
Cav3 T inh: blocks human Cav3.2 T-type calcium channel | AID 449739 | 4% of 100,000 active | O95180 | B-score at 10 µM | Cav3.2-expressing cells, Fluo-4 calcium fluorescence FDSS; stronger effect = lower value;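 active = single-dose well whose peak fluorescence ratio is a statistical outlier from its plate by either plate-standardised score or position-corrected B-score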
Smad3 inh: Smad3 (human) transcription factor binding inhibition | TR-FRET Smad3/Dy647-FoxH1 peptide binding, europium anti-His | inhibition, % at 25 µM | 0.29% of 88,000 active | AID 630;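 active = compounds that reduce the energy-transfer binding signal between the protein and its labelled peptide by more than half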
Target sequence (P84022 whole entry, looked up): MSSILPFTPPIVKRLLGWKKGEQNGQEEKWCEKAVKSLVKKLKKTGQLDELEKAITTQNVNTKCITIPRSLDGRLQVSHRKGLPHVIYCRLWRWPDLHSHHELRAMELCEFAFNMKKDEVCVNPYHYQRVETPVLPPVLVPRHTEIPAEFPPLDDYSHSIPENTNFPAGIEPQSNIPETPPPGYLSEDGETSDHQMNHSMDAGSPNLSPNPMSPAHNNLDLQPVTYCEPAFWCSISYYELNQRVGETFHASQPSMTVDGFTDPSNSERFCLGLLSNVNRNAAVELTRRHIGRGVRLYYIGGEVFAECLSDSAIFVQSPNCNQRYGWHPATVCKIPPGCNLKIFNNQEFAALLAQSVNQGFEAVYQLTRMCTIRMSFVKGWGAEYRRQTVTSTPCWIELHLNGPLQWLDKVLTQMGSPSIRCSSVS
TNAP act DEA: human TNAP activation, intermediate phosphate acceptor; P05186; purified TNAP, CDP-star luminescence, 100 mM DEA, 30 min; stronger effect = higher value; scale: 0 levamisole-inhibited, 1 vehicle-only enzyme; activation factor at 20 µM; 64,000 tested, under 10 active; AID 813;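 active = activation factor of at least 2 at 20 µM, relative to controls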
PostGolgi ctrl: inhibits growth of the yeast control strain; efflux-deficient yeast background strain, growth absorbance A615, 16 h; inhibition, % at 10 µM; 5% of 98,000 active
Each line names hits and unclear results; the compound was inactive in the other large screens. Only some compounds are listed: those with a hit (about 8.7% of all), similar ones and a draw of the others. Rule as the data show it, unless noted: active = inhibition above about 30%; inactive = the rest.

O=C(O)C(=O)/C(=C\c1cccc2ccccc12)c1ccc2ccccc2n1	Cav3 T inh -5.5 (no result: TNAP act DEA)
CC(C)CC(NC(=O)c1ccc(Cl)cc1)C(=O)OCC(=O)c1ccc2c(c1)NC(=O)CO2 (stereo not given)	PostGolgi ctrl 32 (no result: Smad3 inh, TNAP act DEA)
Cc1ccc(C2=C(Cl)C(=O)C(c3ccc(C)cc3)=C(Cl)C2=O)cc1	Smad3 inh 52 (no result: PostGolgi yeast, hDAT+cocaine, Cav3 T inh, TNAP act DEA, PostGolgi ctrl)
CC(=O)N1CCC2(CC1)CC(=O)c1cc(Cl)ccc1O2	none (no result: PostGolgi yeast, Smad3 inh, TNAP act DEA, PostGolgi ctrl)
COc1ccc(Cc2nnc(SCC(=O)N3CCN(c4ccccc4)CC3)o2)cc1	PostGolgi ctrl 36
O=C1NCCCC2c3c(cc(Br)c(O)c3Br)OC12N1CCOCC1 (stereo not given)	none
CCCC(=O)C1=C(O)C(C(=O)OC)C(C)(C)CC1=Nc1cccc2ccccc12 (stereo not given)	hDAT+cocaine 3 (no result: PostGolgi yeast, TNAP act DEA, PostGolgi ctrl)
O=C(Nc1ccc(OC(F)F)cc1)Nc1cccc(C(F)(F)F)c1	PostGolgi yeast 79, PostGolgi ctrl 64 (no result: TNAP act DEA)
Cc1ccc2cc(CN(CCO)Cc3nnnn3Cc3ccc(F)cc3)c(=O)[nH]c2c1	PostGolgi yeast 36.9
COc1cccc(OCCOc2ccccc2OC(C)C)c1	none (no result: TNAP act DEA)
O=c1ccc(/C=C/c2ccccc2)nn1Cc1ccccc1Cl	PostGolgi ctrl 41 (no result: TNAP act DEA)
CCC1Oc2ccc(C)cc2N(CC(=O)NCCC2=CCCCC2)C1=O (stereo not given)	none
Clc1ccc(-n2ncc3c(NCc4cccs4)ncnc32)cc1	none
COc1ccc(NC(=O)C(CC(C)C)NC(=O)c2ccccc2C)cn1 (stereo not given)	none
CCCC(=O)C1=C(O)C(C(=O)OC)C(C)(C)CC1=NC(C)(C)C (stereo not given)	Cav3 T inh 4.1 (no result: TNAP act DEA)
CCOC(=O)c1cccc(NC(=O)C2CCCN(S(=O)(=O)c3c(C)nn(C)c3C)C2)c1 (stereo not given)	hDAT+cocaine 3.05
Cc1cc(C)c2cc(CN(Cc3nnnn3C3CCCCC3)CC3CCCO3)c(=O)[nH]c2c1 (stereo not given)	none
O=C(NCc1ccco1)C1CCN(c2nc3ccccc3n2Cc2ccc(F)cc2)CC1	Cav3 T inh -8.3
CCCc1cc(=O)[nH]c(SCC(=O)c2cc(C)n(C)c2C)n1	none (no result: TNAP act DEA)
N#CC(c1ccc(Cl)cc1)c1ncc(C(F)(F)F)cc1Cl (stereo not given)	Cav3 T inh -4.6 (no result: Smad3 inh, TNAP act DEA)
CC(=O)Nc1cccc(NC(=O)c2c(-c3c(Cl)cccc3Cl)noc2C)c1	none
CCc1nnc(NC(=O)c2ccc(S(=O)(=O)N(CC)Cc3ccccc3)cc2)o1	Cav3 T inh -4.4
CO/N=C/c1ccc(Sc2ccccc2)c([N+](=O)[O-])c1	none (no result: TNAP act DEA)
COc1ccc2c(C)cc(SCC#N)nc2c1	none
COc1cccc(-c2nc(CS(=O)(=O)CC(=O)N3CCN(c4ccccn4)CC3)c(C)o2)c1	none
Cc1cc(Cl)cc(C)c1OCCCCN1CCOCC1	PostGolgi yeast 35
Clc1ccc(Cn2c(-c3cccnc3Cl)nc3ccccc32)cc1	none (no result: Smad3 inh, TNAP act DEA)
O=c1[nH]cnc2c1cnn2Cc1ccccc1	none
O=C(NCCCN1CCCC1=O)NC12CC3CC(CC(C3)C1)C2	none
Cc1onc(-c2c(F)cccc2Cl)c1C(=O)NC1=NCCS1	none
COC(=O)C(NC(C)=O)(Nc1nc2c(C)cc(C)cc2s1)C(F)(F)F (stereo not given)	Cav3 T inh -4.3 (no result: TNAP act DEA)
CCN1CCN(c2nc(-c3ccccn3)nc3ccccc23)CC1	none (no result: TNAP act DEA)
CCOc1ccc(OCC)c(NC(=O)CN(c2ccc(C)cc2)S(=O)(=O)c2c(C)noc2C)c1	none
N#CC1=C(N)NC(SCc2ccc(Cl)cc2)=C(C#N)C12CCCCC2	PostGolgi yeast 48, Cav3 T inh -4.1
CCCCCCCC(=O)N/N=C/c1ccco1	none (no result: Smad3 inh, TNAP act DEA)
O=C(c1ccc2c(=O)n(Cc3ccco3)c(=S)[nH]c2c1)N1CCN(c2ccccc2)CC1	none
CCOc1ccc(N(C(=O)/C=C/C(=O)Nc2cc(C)on2)C(C(=O)NC2CCCC2)c2ccccc2C)cc1 (stereo not given)	Cav3 T inh -5.4 (no result: Smad3 inh, TNAP act DEA)
Clc1ccc(-c2nnc3cccc(Cl)n23)c(Cl)c1	none (no result: hDAT+cocaine, Cav3 T inh, TNAP act DEA)
CCCN(CCC)C(=O)Cn1c(=O)n(CCC(=O)NCCc2ccccc2)c(=O)c2ccccc21	hDAT+cocaine -8 (no result: TNAP act DEA)
COc1ccc(-n2c(Cc3cccn3C)nnc2SCC(=O)Nc2cccc(NC(C)=O)c2)cc1	none

Screens from PubChem BioAssay.
